DAX1 inh-1: blocks DAX1 repression of SF-1 activated StAR promoter; HEK293T StAR-luciferase reporter, SF-1/DAX-1 repression relief; inhibition, % at 6.8 µM; 370,000 compounds, 1.1% hits; AID 652010;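 active = inhibition above the mean over all tested compounds plus 3 SD, cut at about 3.6% in these data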;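 note: higher inhibition means more luminescence from relief of DAX-1 repression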
DAX1 inh-2: inhibits human nuclear receptor DAX1; 340,000 compounds, 0.99% hits; HEK293 Gal4-DAX1 luciferase reporter, luminescence; P51843; inhibition, % at 6.75 µM;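 active = inhibition above the mean over all tested compounds plus 3 SD, cut at about 4.2% in these data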;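 note: inhibition shows as a rise in luminescence from relieved DAX1 repression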
Target sequence (P51843 207-470 limits assumed): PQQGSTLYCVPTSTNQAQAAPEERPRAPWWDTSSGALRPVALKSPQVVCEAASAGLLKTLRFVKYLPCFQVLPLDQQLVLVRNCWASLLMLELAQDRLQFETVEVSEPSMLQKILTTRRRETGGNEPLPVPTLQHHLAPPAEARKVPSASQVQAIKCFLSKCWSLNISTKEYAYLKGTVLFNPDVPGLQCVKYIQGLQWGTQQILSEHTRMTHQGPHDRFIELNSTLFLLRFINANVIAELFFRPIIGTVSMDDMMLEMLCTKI
ssDAF-12 act: activates DAF-12 receptor from parasite S. stercoralis; HEK293 ssDAF-12/GRIP1 lit1-tk-luc reporter, luminescence; % of 3 µM dafachronic acid response; activation, % at 6.8 µM; 370,000 compounds, 1% hits;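 active = activation above the mean over all tested compounds plus 3 SD, cut at about 0.9% in these data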
SMARCA2 activ: SMARCA2 function activation, primary screen | MG213 cells, MMTV-luciferase reporter, dexamethasone, overnight | activation, % at 9.1 µM | 370,000 compounds, 1% hits; in the data active = activation above about 7.8%
hgDAF12 agonist: hgDAF-12 agonism, primary luciferase screen; HEK293 GAL4-hgDAF12 UAS-luciferase reporter, agonist luminescence; normalized to butyrate control; activation, % at 6.8 µM; 370,000 compounds, 1.8% hits;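 active = activation above a cutoff set at the mean of all screened compounds plus 3 SD, cut at about 10% in these data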
hcDAF-12 act: activators of H. contortus DAF-12 nuclear receptor; HEK293 hcDAF-12 lit1-tk-luc reporter, luminescence; 0% DMSO, 100% Δ7-dafachronic acid; 370,000 compounds, 1.4% hits; activation, % at 6.8 µM;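 active = activation above the mean of all tested compounds plus 3 SD, cut at about 5.5% in these data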
Large screens that a line does not name were inactive. Rows were chosen to be rich in hits. Some 4.8% of all compounds tested hit in one or more screens of this group.

Cc1ccccc1NC(=O)/C=C/c1cccs1	hgDAF12 agonist 13
COc1ccc(NC(=O)c2ccccc2F)cc1Cl	hgDAF12 agonist 11
CCC(C)CCN1C(Nc2ccccc2)=NC[C@@H]1CC(C)C (stereo not given in full)	DAX1 inh-2 4.8
Cc1cccnc1NC(=O)C(C)N1C(=O)c2ccccc2C1=O (stereo not given)	DAX1 inh-2 7.5
CC(C)C[C@H]1COc2cccc(F)c2S(=O)(=O)N1C	none (no result: DAX1 inh-2)
O=C(/C=C(\Nc1ccc(F)cc1)c1ccccc1)c1ccccc1	hgDAF12 agonist 10.7 (no result: DAX1 inh-2)
COc1ccc(C2CC(c3cccs3)=NN2S(C)(=O)=O)cc1 (stereo not given)	none
O=C(O)/C=C/C(=O)Nc1c(F)cccc1F	DAX1 inh-2 4.2
CCOc1ccccc1NC(=O)C(NCC1(N2CCCCC2)CCCCC1)c1ccccc1 (stereo not given)	DAX1 inh-2 4.4
COc1ccc2c(c1)CO[C@H]([C@H](O)COC(C)=O)[C@H]2/C=C/c1ccccc1	none (no result: DAX1 inh-2)
COc1ccc(NC(=O)C(c2ccnc3ccccc23)n2c(=O)c(-c3ccco3)nc3ccccc32)cc1 (stereo not given)	none (no result: DAX1 inh-2)
COc1ccc(Nc2ccc(C(=O)O)cc2[N+](=O)[O-])cc1	none
CC(C)CC(=O)Nc1ccc2oc(-c3cccnc3)nc2c1	none
CC(=O)NC(=S)Nc1sc2c(c1C(N)=O)CCC(C)C2 (stereo not given)	DAX1 inh-2 5.0
CCCCCC1(C)NC(=S)N(c2ccccc2)N1 (stereo not given)	none
O=C([C@@H]1C[C@H]1c1ccccc1)N1CC[C@H]2[C@H](CCCN2Cc2ccccc2)C1	none (no result: DAX1 inh-2)
COC(=O)C1=C(C)N(Cc2ccc(C(F)(F)F)cc2)C(=NCc2ccccc2C(F)(F)F)NC1c1ccc(F)cc1 (stereo not given)	none (no result: DAX1 inh-2)
CC(=O)c1c(C)[nH]c(C(=O)Nc2nccs2)c1C	hgDAF12 agonist 12
O=c1cc(CN(Cc2ccccc2)Cc2ccccc2)c2c(ccc3ccccc32)o1	ssDAF-12 act 1.8 (no result: DAX1 inh-2)
Cc1c(Cl)cccc1N1C(=O)CC(NNC(=O)c2cccs2)C1=O (stereo not given)	hgDAF12 agonist 10.4
COc1ccccc1C1C(C(N)=O)=C(C)Nc2ncnn21 (stereo not given)	DAX1 inh-2 6.7
CSc1ccc(/C=C/C(=O)c2ccc(O)cc2)cc1	none
CSc1ccc(/C=C(\NC(=O)c2ccccc2)C(=O)NCCN2CCOCC2)cc1	DAX1 inh-2 5.2
Cc1ccc(CCNC(=O)C2CCCN2S(=O)(=O)c2ccc3c(c2)CCC(=O)N3)cc1 (stereo not given)	none (no result: DAX1 inh-1, ssDAF-12 act, SMARCA2 activ, hgDAF12 agonist, hcDAF-12 act)
CCCCOCCCNC(=O)C[C@@H]1C[C@]2(C(=O)OCC)CCC3=C2N(CCC3)C1=O	none (no result: DAX1 inh-2)
COc1ccc(CC(=O)O/N=C(\N)c2ccccn2)cc1OC	none
O=C(C1CCCCC1)n1ccc2ccc(-c3ccc4ccn(Cc5ccccc5)c4c3)cc21	none (no result: DAX1 inh-2)
COCCSc1nnc(NC(=O)c2ccc3c(c2)OCO3)s1	none
O=[N+]([O-])c1cccc(OCCN2CCC(Cc3ccccc3)CC2)c1	DAX1 inh-2 5.8
CCc1ccc(N(CC(=O)Nc2ccccc2C(=O)N2CCOCC2)S(C)(=O)=O)cc1	ssDAF-12 act 1.5
CCCC[C@H](C(=O)N(C)c1cccc(OC)c1)[C@@H](O)c1ccc(Cl)cc1	none (no result: DAX1 inh-2)
Cc1cccc(NC(=O)C2CCCN(c3nnc(-n4cccc4)s3)C2)c1C (stereo not given)	none (no result: DAX1 inh-2)
CCCNC(=O)c1n[nH]c(=O)c2ccccc12	none
COc1cc(NC(=O)c2ccccc2)c(C)cc1NC(=O)CSc1nnc(-c2ccccc2F)n1-c1ccc(C)cc1	none (no result: DAX1 inh-2)
CC(C)(C)C(=O)NCCN1C(=O)S/C(=C\c2ccc([N+](=O)[O-])cc2)C1=O	hgDAF12 agonist 12
COc1ccc(N(CC(=O)Nc2cc([N+](=O)[O-])ccc2C)S(C)(=O)=O)cc1OC	ssDAF-12 act 1.3
O=C(C1CCN(S(=O)(=O)c2cccc3cccnc23)CC1)N1CCN(Cc2ccccc2)CC1	none
CCCCCCCCN1C(=O)[C@@H](CC(=O)N2CCCC2)C[C@@]2(C(=O)OC)C1=C[C@H](COCc1ccccc1)O[C@@H]2C	none (no result: DAX1 inh-2)
O=C(N/N=C/C1CC2CCC1C2)C1CC1 (stereo not given)	DAX1 inh-1 3.7
Cc1cccc(C)c1NC(=O)C(c1ccccc1)N1CCN(C)CC1 (stereo not given)	DAX1 inh-1 4.4 (no result: DAX1 inh-2)
O=C(Nc1ccc(F)cc1)Nc1c(-c2ccc(F)cc2)nc2ncccn12	ssDAF-12 act 1.8 (no result: DAX1 inh-2)
CCCNC(=O)C(=O)Nc1ccc2c(c1)N(S(=O)(=O)c1cccs1)CCC2	none
CCSc1nnc(NC(=O)CC(C)C)s1	DAX1 inh-2 6.4
CCOc1ccccc1NC(=O)c1ccc2nc[nH]c2c1	DAX1 inh-2 4.4
CCc1c(C(=O)Nc2cc(C)ccc2OC)[nH]c(C)c1C(C)=O	hcDAF-12 act 5.6
C[C@@H]1CN(C(=O)c2cc(COc3cccc(C(F)(F)F)c3)on2)C[C@H](C)O1	hgDAF12 agonist 11
O=C(N=C1N=C2C=CC=CN2Cc2ccccc21)c1ccc(S(=O)(=O)N2CCCC2)cc1	none
CC(=O)C1=C(O)C(=O)N(CCc2c[nH]c3ccccc23)C1c1ccccc1 (stereo not given)	none
O=C(NCC(O)c1ccccc1)c1ccccc1 (stereo not given)	DAX1 inh-2 4.3
CCOc1cccc(C(=O)NC2=NCCS2)c1	DAX1 inh-2 8.1
CC(=O)OCCN1c2ccccc2Sc2cnccc21	hgDAF12 agonist 10.7
COc1ccccc1-c1nc(NC(C)=O)n[nH]1	ssDAF-12 act 1.8 (no result: DAX1 inh-2)
Nc1nc(-c2cccc(F)c2)cs1	DAX1 inh-2 5.2, ssDAF-12 act 0.9
O=C(NCCNC(=O)c1ccccc1)c1ccccc1	none
CC(C)(C)NC(=O)NC(=O)COC(=O)CNS(=O)(=O)c1ccc(Br)cc1Cl	DAX1 inh-2 5.8
COc1cccc2sc3cc(C#CC4(O)CCCCC4)ccc3c(=O)c12	hgDAF12 agonist 10
CC1CCc2c(sc3nc(SCC(=O)NCc4ccco4)nc(N)c23)C1 (stereo not given)	none
COC(=O)[C@]12C[C@H](CC(=O)NCc3ccccc3)C(=O)N(Cc3cccc4ccccc34)C1=C[C@H](C(C)(C)C)O[C@@H]2C	none (no result: DAX1 inh-2)
Cn1nnnc1SCc1csc(Nc2ccccc2)n1	none
Cc1nc2ccc(NC(=O)c3ccc(Cl)s3)cc2s1	DAX1 inh-1 4.1, DAX1 inh-2 4.9
CCN(CC)C(=O)CC[C@H]1CC[C@]2(CCCN(Cc3cccnc3)C2)O1	none (no result: DAX1 inh-2)
O=C1CC(N2CCN(c3ccccn3)CC2)C(=O)N1c1ccc(F)cc1 (stereo not given)	ssDAF-12 act 1.7 (no result: DAX1 inh-2)
COc1cccc(CC(=O)NCC2CCN(C(=O)C(=O)c3cccs3)CC2)c1	none (no result: DAX1 inh-2)
CC(=O)Nc1nc(-c2ccc3ccccc3c2)cs1	hgDAF12 agonist 13
CCC(CO)NCc1ccccc1OC(C)C (stereo not given)	DAX1 inh-2 5.0
CC(=O)Nc1ccc(Sc2ncccc2C(=O)Nc2cc(Cl)cc(Cl)c2)cn1	ssDAF-12 act 1.1

Source: PubChem
